Source: PubChem
Hits are enriched below; roughly 11% of the tested compounds scored in any of these assays.
PNC assembly inh: High Content Assay for Compounds that inhibit the Assembly of the Perinucleolar Compartment; PC3M PTB-GFP, PNC prevalence imaging, 16 h; active compounds read low; 3.1% of 140,000 active; activity change (PNC), negative = inhibition, % at 10 µM;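 active = readout at or below -70, meaning at least 70% loss of cells showing the perinucleolar compartment, a nuclear body marking cancer cells; inconclusive = readout between -30 and a set limit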;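 also: plate controls were DMSO wells for no effect and camptothecin positive control wells for full effect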
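Read-out is percentage of cells bearing a perinucleolar compartment, from automated 20x imaging of fixed, Hoechst-stained PC3M PTB-GFP cells. Cells were seeded 4 h, then exposed 16 h to compound (23 nl of library stock) in duplicate plates.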
HPGD inh: qHTS Assay for Inhibitors of HPGD (15-Hydroxyprostaglandin Dehydrogenase); 4.3% of 150,000 active; purified HPGD, NADH fluorescence kinetic, PGE2 substrate; Potency, µM, without a hit: top-dose activity change, negative = inhibition, most hits filed as inhibitors; 15-hydroxyprostaglandin dehydrogenase [NAD(+)] (Homo sapiens), P15428; AID 894, 2007; also: potency is read from the fitted curve at half-maximal effect
Target sequence (P15428 whole entry, looked up): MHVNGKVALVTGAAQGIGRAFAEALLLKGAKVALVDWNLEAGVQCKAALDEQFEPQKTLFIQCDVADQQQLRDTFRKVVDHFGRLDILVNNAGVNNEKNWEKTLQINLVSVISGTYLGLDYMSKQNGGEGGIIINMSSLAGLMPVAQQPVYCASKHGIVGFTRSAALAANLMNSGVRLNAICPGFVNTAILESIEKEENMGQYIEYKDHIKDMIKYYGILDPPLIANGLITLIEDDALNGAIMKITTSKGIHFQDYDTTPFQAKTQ
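NADH formation kinetics: reaction with 30 uM PGE2 and 1 mM NAD+ (final), 20 nM enzyme, Tris-HCl pH 8 with Tween 20, after 15 min compound preincubation at room temperature. Fluorescence change, last versus first of five reads.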
ALDH1A1 inh: qHTS Assay for Inhibitors of Aldehyde Dehydrogenase 1 (ALDH1A1). Aldehyde dehydrogenase 1A1 (Homo sapiens), P00352. Purified ALDH1A1, NADH fluorescence, propionaldehyde substrate. Potency, µM (top dose mostly 75.3 µM), for the others: at the top dose activity, negative = inhibition, actives largely listed as inhibitors. 7.3% of 220,000 active;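 also: potency is read from the fitted curve at half-maximal effect; plate controls were no enzyme wells and a reference inhibitor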
The depositor's hits bear a star; u = inconclusive; x = no result shown; [ ] = dose if it differs, or a comment. Unless noted, calls follow the shape of the dose curve; as a rule, active = well fitted inhibition curve with a large enough effect (not every such curve was filed as active); inconclusive = small, poorly fitted or top-dose-only effect, or another doubt; inactive = no such curve, though single readings can be large or run the other way. Unless noted, % is scaled to controls: 0 for no effect and ±100 for the full control effect.

SMILES	PNC assembly inh	HPGD inh	ALDH1A1 inh
COc1ccc(S(=O)(=O)Nc2ccc3c(c2)n(C)c(=O)n3C)cc1	x	x	-11%
O=C(CNC(=O)c1ccc([N+](=O)[O-])cc1)c1ccccc1	7	-1%	1%
O=C(Nc1ccccc1-c1ccccc1)C12CC3CC(CC(C3)C1)C2	4	-8%	-7%
CC(C)(C)NC(=O)C(c1ccncc1)N(C(=O)Cn1nnc(-c2ccc(F)cc2)n1)c1ccccc1 (centres undefined)	x	x	3.2µM*
N#C/C(=N\Nc1ccc(Cl)cc1)C(=N)N1CCCCCC1	x	x	10%
O=C(/C=C/c1ccccc1Cl)c1ccc(O)cc1	x	x	-3%
CO/C([O-])=N/c1c[n+](-c2ccc(Cl)cc2)no1	16	-2%	u
CCOC(=O)c1c(NC(=S)Nc2ccc(Cl)cc2)sc(C)c1C	-7	-6%	-4%
Cc1ccc(NC(=O)c2ccccc2NS(=O)(=O)c2ccc(Cl)s2)cc1	-82*	-6%	-13%
N#Cc1ccc(CSc2nnc(Cc3cccs3)n2Cc2ccco2)cc1	23	-20%	11µM*
CCSc1ccccc1C(=O)NCc1ccc2c(c1)OCO2	u	1.4µM*	u
CS(=O)(=O)c1ccc(C(=O)Nc2ccccc2N2CCOCC2)c(Cl)c1	x	x	2%
O=C1CCC(=O)N1c1ccc(-c2nc3ccccc3s2)cc1	x	x	0%
Cc1ccc2cc3cc(C(=O)N4CCCCC4C)oc3nc2c1 (centres undefined)	6	16µM*	u
Cc1ccc(C(C)C)c(OCc2nn(CC(=O)c3ccc(OC(F)F)cc3)c3[n+]2CCCCC3)c1	x	x	2%
CCc1cccc(Nc2c3c(nc4ncnn24)CCC3)c1	x	x	3%
CN(C)S(=O)(=O)c1cccc(NC(=S)NCCc2ccccn2)c1	x	x	-11%
CCCCCCN(C(=O)CCCCCN1C(=O)NC(c2ccc(Cl)cc2)C(C(=O)OCc2ccccc2)=C1C)C(C(=O)NCCCC)c1ccc(OCC(=O)OC)c(C(=O)OC)c1 (centres undefined)	23	-14%	-5%
Cc1ccc(C(=O)N/N=C2/NC(=O)CC(C(=O)Nc3ccccc3)S2)cc1 (centres undefined)	-28	-13%	-1%
CNC(=O)c1ccc(Nc2nnc(-c3ccc(C)c(S(=O)(=O)NCC4CCCO4)c3)c3ccccc23)cc1 (centres undefined)	34	25µM*	u
O=C(COC(=O)c1cc(-c2ccccc2Cl)nc2ccccc12)Nc1ncc(C(F)(F)F)cc1Cl	-1	-19%	15%
Cc1ccc([N+](=O)[O-])cc1-c1[nH]c(-c2ccc(O)c(O)c2)nc1-c1ccccc1	5	1%	22µM*
Cc1ccc(Nc2nnc(SCc3cc(=O)n4ccsc4n3)s2)c(C)c1	-10	-16%	u
Cc1ccc(CC(=O)Nc2nc3ccccc3s2)cc1	8	-17%	u
COc1ccc(-c2nnc3n(CCc4ccccc4)c(=O)c4ccccc4n23)cc1OC	15	x	1.8µM*
SMILES	PNC assembly inh	HPGD inh	ALDH1A1 inh
O=C(CSc1nnnn1C1CCCCC1)NCCc1ccccc1	u	-13%	10µM*
COCCN(C(=O)c1ccccc1OC1CCN(S(C)(=O)=O)CC1)C(C)C	x	x	9%
CS(=O)(=O)N(CC(=O)NC1CCCC1)Cc1ccc(Cl)cc1	7	-14%	10%
COc1ccc2c(c1)-c1nc(/N=C/c3ccc(O)cc3)sc1CC2	35	-26%	4.5µM*
O=C1COc2ccc(C(=O)COC(=O)Cc3ccsc3)cc2N1	x	x	-7%
CCN(CC)C(=O)/C=C/c1ccc(OC)c(S(=O)(=O)N2CCCCC2)c1	x	x	-15%
CC1(C)O[C@H]2[C@@H](O1)[C@@H](On1nnc3ccc(Cl)cc31)O[C@@H]2[C@@H]1COC(C)(C)O1	x	-6%	-7%[13.5 µM]
OCCN(CCO)Cc1csc2ccccc12	-20	-6%	2%
CCOc1ccc(N(CC(=O)Nc2ccccc2C(=O)N2CCOCC2)S(=O)(=O)c2ccc(F)cc2)cc1	u	-12%	8%
Cc1ccc(C)c(NC2=CC(=O)CC(C)(C)C2)c1C#N	-9	-11%	13µM*
Cc1c(C(=O)OCC(=O)NCc2ccc3c(c2)OCO3)cccc1[N+](=O)[O-]	-11	-15%	7.9µM*
Cc1cc(F)ccc1NCc1cc2c(cc1[N+](=O)[O-])OCO2	7	-17%	11µM*
O=S(=O)(c1ccc2c(c1)oc1ccccc12)N1CCOCC1	-81*	-8%	-5%
CC12CCC(C(=O)NNc3ccc([N+](=O)[O-])cc3)(CC1=O)C2(C)C (centres undefined)	-27	-20%	u
O=C(Cn1cc2c(n1)CCCC2)NCc1cccc(Cl)c1	4	-18%	9%
Cc1ccc(CN2CCN(/N=C/c3ccc(C)s3)CC2)cc1	53	-11%	-1%
CCn1c(-c2ccc3[nH]c(C)c(C)c3c2)n[nH]c1=S	-9	x	u
O=C(Nc1ncn[nH]1)c1ccc(S(=O)(=O)N2CCOCC2)cc1	x	x	-14%
Cc1ccc2c(O)c(C)c(=O)[nH]c2n1	x	x	4%
COc1ccc(C(=O)OCC(=O)N2CCCC2=O)c(OC)c1	x	x	9%
Cc1cccc(Cn2c(C(C)(C)C)cc3cccnc32)c1	21	-10%	-14%
CCn1c(COc2ccc(C)cc2)nnc1SCC(=O)C(C)(C)C	-18	-8%	-15%
Cc1c(Cl)cccc1NC(=O)CNc1cccc(S(=O)(=O)N(C)C)c1	-13	-4%	-36%
COc1cccc(-n2nnnc2S(C)(=O)=O)c1	u	20µM*	1.3µM*
COC(=O)c1nn(-c2ccccc2)c(Sc2ccc(Cl)cc2)c1/C=N/O	74	-12%	u
SMILES	PNC assembly inh	HPGD inh	ALDH1A1 inh
CC1(C)CC(=O)c2c(nn(-c3ccccc3)c2-c2ccncc2)C1	-25	-11%	14µM*
O=S(=O)(c1ccccc1F)N(Cc1ccco1)Cc1nnc(-c2ccccc2Br)o1	-4	25µM*	14µM*
C=CCNC(=O)c1ccccc1NC(=O)c1ccccc1C	-100*	-8%	u
CN1/C(=C\C(=O)Nc2ccc(F)cc2)C(C)(C)c2ccccc21	-14	x	-2%
COC(=O)c1sccc1NC(=S)Nc1ccc(F)cc1F	x	x	-9%
S=C(Nc1ccccc1)Nc1ccccc1-n1cccc1	x	x	-11%
COc1ccc(-n2nc3c(c2NC(=O)C2CCCC2)CS(=O)C3)cc1 (centres undefined)	5	0%	4%
Cc1nnc(NC(=O)C2C3C=CC(O3)C2C(=O)O)s1 (centres undefined)	1	-13%	28µM*
COC(=O)[C@@]1(Cc2ccc(F)cc2)[C@H]2c3cc(C(=O)N4CCCC4)n(Cc4ccc(C)o4)c3C[C@H]2CN1C(=O)c1ccccc1	x	22µM*	-2%
Fc1ccc(-c2nnc(-c3ccc(Cl)cc3Cl)o2)cc1	u	-16%	-2%
COc1cc(COCC(O)CN2CCc3ccccc3C2)cc(OC)c1OC (centres undefined)	x	x	6%
CCc1ccc(S(=O)(=O)NCCc2cn3ccc(C)cc3n2)s1	x	x	0%
COC(=O)c1sccc1NC(=O)c1cc(-c2ccc(C)cc2)nc2ccccc12	47	-15%	5%
CCCCOC(=O)CSC1=C(C#N)C(c2cccnc2)C(C(=O)OCC)=C(c2ccccc2)N1 (centres undefined)	x	x	11%
CC(C)(CS(=O)(=O)[O-])NC(=O)CC[N+](C)(C)CCO	u	-6%	4%
CCCCNC(=O)NCc1cnn(C)c1C	u	-7%	0%
